Values joined by “and” are separate entries in the source; they are usually repeats but may differ in a detail not shown here. Equal values may be shown once. Records with an inconclusive call do not appear. A call without a number means that no potency is given here. Some structures have more than one record in an assay (separate samples or runs), and their calls can disagree. Active and inactive are the calls of the source. Calls follow the shape of the dose curve; as a rule, active = well fitted cell-killing curve with a large enough effect; inconclusive = small, poorly fitted or top-dose-only effect, or effect the other way; inactive = flat fitted curve, though single readings scatter.
Experiments:
Test in all cases: Primary qHTS to identify gynecologic anti-cancer compounds using libraries of approved drugs and bioactive compounds (AID 1345084); also: nearly all actives have a fitted effect of over 55% in size
CAOV3 = settings: Gynecologic cancer cell panel viability, ATPlite luminescence, 48 h; series mostly up to 57.5 µM
In short: (§1)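 48 h compound exposure at 37 C, 5% CO2; five-point qHTS. ATPlite luminescence readout of cell ATP.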

CASKI = settings: Gynecologic cancer cell panel viability, ATPlite luminescence, 48 h; series mostly up to 57.5 µM
In short: as §1

Es-2 = settings: Gynecologic cancer cell panel viability, ATPlite luminescence, 48 h; series mostly up to 57.5 µM
In short: as §1

HeLa = settings: Gynecologic cancer cell panel viability, ATPlite luminescence, 48 h; series mostly up to 57.5 µM
In short: as §1

Hek293T = settings: Gynecologic cancer cell panel viability, ATPlite luminescence, 48 h, control line for the selectivity index; series mostly up to 57.5 µM
In short: as §1

JEG-3 = settings: Gynecologic cancer cell panel viability, ATPlite luminescence, 48 h; series mostly up to 57.5 µM
In short: as §1

OV90 = settings: Gynecologic cancer cell panel viability, ATPlite luminescence, 48 h; series mostly up to 57.5 µM
In short: as §1

PA-1 = settings: Gynecologic cancer cell panel viability, ATPlite luminescence, 48 h; series mostly up to 57.5 µM
In short: as §1

SKOV3 = settings: Gynecologic cancer cell panel viability, ATPlite luminescence, 48 h; series mostly up to 57.5 µM
In short: as §1

Tov-21-G = settings: Gynecologic cancer cell panel viability, ATPlite luminescence, 48 h; series mostly up to 57.5 µM
In short: as §1
Potency is read from the fitted curve at half-maximal effect.

SMILES	Potency (CAOV3)	Potency (CASKI)	Potency (Es-2)	Potency (HeLa)	Potency (Hek293T)	Potency (JEG-3)	Potency (OV90)	Potency (PA-1)	Potency (SKOV3)	Potency (Tov-21-G)
O=C1C=CC[C@@H]2[C@H]3CCCN4CCC[C@@H](CN12)[C@@H]34	inactive	inactive	inactive	inactive	inactive	inactive	inactive	inactive	inactive	inactive
CS(=O)(=O)c1ccc(C(=O)C2C(=O)CCCC2=O)c([N+](=O)[O-])c1	inactive	inactive	inactive	inactive	inactive	inactive	inactive	inactive	inactive	inactive
CN1CCN(c2ccc([N+](=O)[O-])c3no[n+]([O-])c23)CC1	inactive	inactive	inactive	inactive	inactive	inactive	inactive	inactive	inactive	inactive
O=S(=O)(c1ccc(Cl)cc1)c1ccc(Cl)cc1	inactive	inactive	inactive	inactive	inactive	inactive		inactive		inactive
COCCOCCO	inactive	inactive	inactive	inactive	inactive	inactive		inactive	inactive	inactive
CCOP(=O)(NC(C)C)Oc1ccc(SC)c(C)c1 (stereo not drawn)	inactive	inactive	inactive	inactive	inactive	inactive		inactive		inactive
c1cc2ccc3cccc4ccc(c1)c2c34	inactive	inactive	inactive	inactive	inactive	inactive	inactive	inactive	inactive	inactive
O=C(Nc1ccccc1-c1ccc(Cl)cc1)c1cccnc1Cl	inactive	inactive	inactive	inactive	inactive	inactive		inactive	inactive	inactive
O=C1C(I)=CC(=C(c2cc(I)c(O)c(I)c2)c2ccccc2C(=O)O)C=C1I	inactive	inactive	inactive	inactive	inactive	inactive	inactive	inactive	inactive	inactive
CC1=C(C(=O)O)N2C(=O)[C@@H](N)[C@H]2SC1	inactive	inactive	inactive	inactive	inactive	inactive	inactive	inactive	inactive	inactive
O=S(=O)(O)C(F)(F)C(F)(F)C(F)(F)C(F)(F)C(F)(F)C(F)(F)C(F)(F)C(F)(F)F	inactive	inactive	inactive	inactive	inactive	inactive	inactive	inactive	inactive	inactive
S=C(NC1CCCCC1)N1CCC(c2cnc[nH]2)CC1	inactive	inactive	inactive	inactive	inactive	inactive	inactive	inactive	inactive	inactive
O=C(O)COc1ccccc1	inactive	inactive	inactive	inactive	inactive	inactive	inactive	inactive	inactive	inactive
CCNC(=O)CC1N=C(c2ccc(Cl)cc2)c2cc(OC)ccc2-n2c(C)nnc21 (stereo not drawn)	inactive	inactive	inactive	inactive	inactive	inactive	inactive	inactive	inactive and 15.8 µM (active)	inactive
CC[N+]1(CCOC(=O)C(O)(c2ccccc2)c2ccccc2)CCCCC1	inactive	inactive	inactive	inactive	inactive	inactive	inactive	inactive	inactive	inactive
Cc1[nH]nc2ccc(-c3cncc(OC[C@@H](N)Cc4c[nH]c5ccccc45)c3)cc12	1120 nM (active)	2820 nM (active)	1780 nM (active)	891 nM (active)	631 nM (active)	2820 nM (active)	5620 nM (active)	794 nM (active)		708 nM (active)
CC(C)NCC(O)c1ccc([N+](=O)[O-])cc1 (stereo not drawn)	inactive	inactive	inactive	inactive	inactive	inactive	inactive	inactive	inactive	inactive
O=C(Oc1ccc([N+](=O)[O-])cc1)N1CCN(Cc2cccc(Oc3ccccc3)c2)CC1	inactive	inactive	inactive	inactive	inactive	inactive	inactive	inactive	inactive	inactive
O=C(N[C@@H](COc1ccc2[nH]c(=O)[nH]c2c1)c1ccccc1)c1cccn(Cc2ccc(F)c(F)c2)c1=O	inactive	inactive	inactive	inactive	inactive	inactive	inactive	inactive		inactive

SMILES	Potency (CAOV3)	Potency (CASKI)	Potency (Es-2)	Potency (HeLa)	Potency (Hek293T)	Potency (JEG-3)	Potency (OV90)	Potency (PA-1)	Potency (SKOV3)	Potency (Tov-21-G)
Nc1c(Cl)c(Cl)c(Cl)c(Cl)c1Cl	inactive	inactive	inactive	inactive	inactive	inactive	inactive	inactive		inactive
CCC(=O)O[C@@H]1C=C2CCC3C(CCC4(C)C3CC[C@@H]4OC(=O)CC)C2CC1 (stereo partly drawn)	inactive	inactive	inactive	inactive	inactive	inactive		inactive	inactive	inactive
O=[N+]([O-])c1ccc([As](=O)(O)O)cc1	inactive	inactive	inactive	inactive	inactive	inactive	inactive		inactive	inactive
Nc1ccc(Cl)cc1	inactive	inactive	inactive	inactive	inactive	inactive		inactive	inactive	inactive
O=C(O)CCCOc1ccc(Cl)cc1Cl	inactive	inactive	inactive	inactive	inactive	inactive	inactive	inactive		inactive
CC1(C)CC/C(=C/c2ccc(Cl)cc2)C1(O)Cn1cncn1 (stereo not drawn)	inactive	inactive	inactive	inactive	inactive	inactive		inactive	inactive	inactive
COC1=C[C@@H]2[C@@H]3Cc4ccc(OC)c(O)c4[C@]2(CCN3C)CC1=O	inactive	inactive	inactive	inactive	inactive	inactive	inactive	inactive	inactive	inactive
CC(C)N(CCNC(=O)CN1CCCC1=O)C(C)C	inactive	inactive	inactive	inactive	inactive	inactive	inactive	inactive		inactive
Cc1ccccc1-n1c(Cn2ncc3c(N)ncnc32)nc2cccc(C)c2c1=O	inactive	inactive	inactive	inactive	inactive	inactive	inactive	inactive	inactive	inactive
O=[N+]([O-])c1c(Cl)c(Cl)cc(Cl)c1Cl	inactive	inactive	inactive	inactive	inactive	inactive	inactive	inactive		inactive
O=C(N[C@H]1CN2CCC1CC2)c1ccc(Cl)cc1	inactive	inactive	inactive	inactive	inactive	inactive	inactive	inactive	inactive	inactive
CC(=O)Nc1ccc(OC[C@](C)(O)C(=O)Nc2ccc([N+](=O)[O-])c(C(F)(F)F)c2)cc1		inactive	inactive	inactive	inactive	inactive	inactive	inactive	inactive	
C1CCC(NC2CCCCC2)CC1		inactive	inactive	inactive	inactive	inactive	inactive	inactive	inactive	inactive
CC(C)(C)NC[C@H](O)c1ccc(O)cc1Cl		inactive	inactive	inactive	inactive	inactive	inactive			inactive
CCOC(=O)Nc1ccc(NCc2ccc(F)cc2)cc1N		inactive	inactive	inactive	inactive	inactive	inactive	inactive	inactive	inactive
O=C(Oc1ccc([N+](=O)[O-])cc1)N1CCC(C(O)(c2ccc3c(c2)OCO3)c2ccc3c(c2)OCO3)CC1		inactive	inactive	inactive	inactive	inactive	inactive	inactive	inactive	inactive
O=[N+]([O-])/N=C1\NCCN1Cc1ccc(Cl)nc1		inactive	inactive	inactive	inactive	inactive	inactive	inactive	inactive	inactive
COC(=O)c1cncn1C(C)c1ccccc1 (stereo not drawn)		inactive	inactive	inactive	inactive	inactive	inactive	inactive	inactive	inactive
CCN(CC)C(=O)c1ccc(C2=CC3(CCNCC3)Oc3cccc(O)c32)cc1		inactive	inactive	inactive	inactive	inactive	inactive	inactive	inactive	inactive
